Test results: PubChem BioAssay (NCI)
This is part of a sample that, as a whole, favours compounds with a hit. Of some 83,000 tested, about 20% had one in any assay.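 A percent growth of 40 corresponds to 60% growth inhibition; 0 means no net growth; -100 means all cells died. Active threshold: below 10.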 Values without a mark were called inactive. The source made the active and inactive calls.

tested on: OVCAR-8 ovarian; test: NCI-60 one-dose screen, 48 h (100 = growth as untreated, 0 = no growth, -100 = all killed); settings: 10 µM unless noted
Description: Growth inhibition of the OVCAR-8 human tumor cell line is measured as a screen for anti-cancer activity. Cells are grown in 96 well plates and exposed to the test compound for 48 hours. Compounds are tested at a single concentration, which is 10^-5 M for most compounds. The reported endpoint is percent growth (GI% or GIPRCNT), where numbers from 0 - 100% represent growth inhibition, and numbers from -100% - 0 represent cell death. For example, a value of 40 represents 60% growth inhibition. A value of 0 means no net growth occurred over the course of the experiment. A value of -40 indicates 40% of cells at the beginning of the experiment died by the end of the experiment. A value of -100 means all cells are dead at the end of the experiment.
NCI-60 Human Tumor Cell Lines Screen was performed using the standard one-dose NCI protocol, which is described in more detail at https://dtp.cancer.gov/discovery_development/nci-60/default.htm.
Compounds with GIPRCNT values below 10 were considered active. Activity score was based on GIPRCNT using the following formula: […]
Score is 0 for GIPRCNT values of 100 or above, 50 for GIPRCNT values of 0, and 100 for GIPRCNT values of -100.

Nc1nc(N)c2c(n1)NC(c1sc(Cl)nc1Cl)CC(c1ccccc1)=N2 (stereo not given) was tested. Which growth did it give?
The growth was 60.7%.

How did the growth turn out when CN(CCO)c1ccc(N2Cc3ccccc3OC3=C2C(=O)c2c(O)ccc(O)c2C3=O)cn1 was run?
The growth was 1.86% (active).

For COC(=O)c1ccc(NC(N)=NCCC(C)(C)c2ccc(C(F)(F)F)cc2)nc1, which growth is on record?
The growth was 50.1%.

How did the growth turn out when COS(=O)(=O)CCN(CCOS(C)(=O)=O)S(C)(=O)=O was run?
The growth was 94.9%.

For CC(=O)c1c(O)c(C)c(O)c2c1OC1=CC(=O)/C(=C(/C)N)C(=O)C12C (stereo not given), which growth is on record?
The growth was 81.8%.

With COC1CC(N)C2OC(c3ccccc3)OCC2O1 (stereo not given) as the molecule, how does the growth read?
Its growth is 98.4%.

Which growth does the source give for O=c1cc(-c2ccc3c(c2)OCCO3)oc2cc(Cl)ccc12 here?
Its growth is 13.5%.

For COc1ccc(/C=C2\N=C(c3cccnc3)N(c3ccccc3)NC2=O)cc1, which growth is on record?
The growth was 95.9%.

How did the growth turn out when O=C1C(Cl)=C(N/N=c2/[nH][nH]/c(=N/NC3=C(Cl)C(=O)c4ccccc4C3=O)c3ccccc23)C(=O)c2ccccc21 was run?
Its growth is 78.1%.

For CC[C@H](Nc1nc(C)nc(N)c1C#N)c1nc2cccc(NCc3ccc(C(=O)NO)cc3)c2c(=O)n1-c1ccccc1, which growth is on record?
Its growth is 2.46% (active).

Which growth does the source give for Nc1c(C(=O)Nc2cccc(Cl)c2)sc2ncc(Br)cc12 here?
The growth was 87.1%.

With Cc1cc2nc3c(=O)[nH]c(=O)nc-3n(CC=O)c2cc1C as the molecule, how does the growth read?
Its growth is 121%.

For O=C(CS)OCC(COC(=O)CS)(COC(=O)CS)COC(=O)CS, which growth is on record?
The growth was 82.2%.

For CCCCNCC(O)c1cc(-c2ccc(C(F)(F)F)cc2)nc(-c2ccc(C(F)(F)F)cc2)c1 (stereo not given), which growth is on record?
The growth was -71.1% (active).

With O=C(Nc1ccc(Oc2ccc(NC(=O)Nc3ccccc3Cl)cc2)cc1)Nc1ccccc1Cl as the molecule, how does the growth read?
Its growth is 56.1%.

With CC1(C)CC[C@]2(C(=O)N3CCNCC3)CC[C@]3(C)C(=CC[C@@H]4[C@@]5(C)CCC(=O)C(C)(C)[C@@H]5CC[C@]43C)[C@@H]2C1 as the molecule, how does the growth read?
Its growth is 95.9%.

Which growth does the source give for CN1CCN(Cc2ccc(NC(=O)c3ccc(C#N)c(C#Cc4cnc(N)c5ncccc45)c3)cc2C(F)(F)F)CC1 here?
The growth was 12.6%.

COc1cc2nccc(Oc3ccc(NC(=O)C4(C(=O)Nc5ccc(F)cc5)CC4)cc3)c2cc1Oc1ccc(N)cn1 was tested. Which growth did it give?
The growth was 47.1%.

With FC(F)(F)c1ccc(/C=N/Nc2nnc3n2N=C(c2ccc(Cl)cc2)CS3)cc1 as the molecule, how does the growth read?
The growth was 19.9%.

For CCCCn1c(C)nc2cc(Nc3nc(Cl)nc4nc[nH]c34)ccc21, which growth is on record?
The growth was 84.2%.

For FC(F)(F)C1=NNC(c2ccc3ccccc3c2)=NN1, which growth is on record?
Its growth is 97.4%.

How did the growth turn out when CCN1CCN(Cc2ccc(NC(=O)c3nc4ccc5[nH]ncc5c4c4c3CCCC4)cc2C(F)(F)F)CC1 was run?
The growth was -59.3% (active).

With CCSc1ccc([C@@H]2[C@@H](O)C(=O)N2c2cc(OC)c(OC)c(OC)c2)cc1 as the molecule, how does the growth read?
Its growth is 16.1%.

With CC1CCN(Cc2ccc(NC(=O)c3cc4ccc5cccnc5c4[nH]3)cc2)CC1 as the molecule, how does the growth read?
The growth was 34.1%.

How did the growth turn out when C=CCn1c(SCC(=O)Nc2ccc(C(=O)/C=C/c3ccc(Cl)cc3)cc2)nnc1-c1ccc(Cl)cc1 was run?
Its growth is 87.9%.

How did the growth turn out when Brc1cccc(-n2ncc3c(Nc4ccc(-c5nnc(-c6ccccc6)o5)cc4)ncnc32)c1 was run?
The growth was 97.8%.

With O=C(/C=C/c1cn(-c2ccccc2)nc1-c1cccc(Nc2ccnc3cc(Cl)ccc23)c1)c1ccc2c(c1)OCO2 as the molecule, how does the growth read?
Its growth is 91.9%.

CCCCCCCCCC1=NC(C)(C)CN1C(C)(C)CO was tested. Which growth did it give?
Its growth is 102%.

How did the growth turn out when O=C(Nc1ccc2ncnc(Nc3ccc(F)c(Cl)c3)c2c1)c1cccs1 was run?
Its growth is 66.2%.

For COc1cc(Cn2c(-c3ccccc3)cc3c2-c2oncc2CC3)cc(OC)c1OC, which growth is on record?
Its growth is 34.2%.

With [Ag].[Ag].[NH-]S(=O)(=O)c1ccc(N=Nc2cc(N=Nc3ccc(S([NH-])(=O)=O)cc3)c3c(NC(=O)C(Cl)Cl)cccc3c2OC(=O)C(Cl)Cl)cc1.[c-]1nccs1.[c-]1nccs1 as the molecule, how does the growth read?
The growth was 68.3%.

CCOC(=O)c1ccc(N(CCC(=O)O)C(C)=O)cc1 was tested. Which growth did it give?
Its growth is 104%.

Which growth does the source give for Nc1nc2ccc([C@@H]3Nc4ccc5[nH]ncc5c4[C@H]4[C@H]5CCC(C5)[C@H]43)cc2s1 here?
The growth was 37.5%.

Clc1ccc2c(c1)-n1cccc1C(c1ccc3ccccc3c1)=NC2 was tested. Which growth did it give?
The growth was 102%.

COc1cc(OC)cc(-c2n/c(=C\c3c(O)[nH]c4ccc(Cl)cc34)cc3c2=Nc2ccccc2-3)c1 was tested. Which growth did it give?
The growth was 54.5%.

With COc1cc2c(cc1I)-c1c(cc(OC)c(OC)c1OC)CC[C@@H]2NC(C)=O as the molecule, how does the growth read?
The growth was 24.6%.

CC(=O)O[C@H]1[C@H](CC#CC#CC[C@@H]2C[C@]3(C)[C@H]4CC=C5[C@H]6[C@@H](C)[C@H](C)CC[C@]6(C(=O)NCCCCCCCCN)CC[C@@]5(C)[C@]4(C)CC[C@H]3C(C)(C)[C@H]2OC(C)=O)C[C@]2(C)[C@H]3CC=C4[C@H]5[C@@H](C)[C@H](C)CC[C@]5(C(=O)NCCCCCCCCN)CC[C@@]4(C)[C@]3(C)CC[C@H]2C1(C)C was tested. Which growth did it give?
Its growth is 108%.

For CCN(CC)Cc1cc(Nc2nc(NC3CCC(N(C)C)CC3)c3ccccc3n2)ccc1OC (stereo not given), which growth is on record?
Its growth is 63.8%.

With COc1ccc2c(c1)CCCC21C(=O)Nc2c(Cl)cccc21 (stereo not given) as the molecule, how does the growth read?
Its growth is 84.6%.

CC(C)(C)NC(=O)C(OC(=O)C1CCc2cc(F)ccc2O1)c1ccccc1Cl (stereo not given) was tested. Which growth did it give?
The growth was 98.3%.
